The results in this text go back to PubChem BioAssay.

Structures are written as SMILES. Calls of active or inactive are those of the source.

The target of test [1] is Albumin (Bos taurus) (UniProt P02769). In words: compounds binding labelled BSA control protein – biochemical, small-molecule microarray, Alexa647 label, 635/667 nm fluorescence, artefact control for SMM control protein annotation, profiling panel (AID 1118).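 Also: score merges 667 nm emission intensity and signal-to-noise per printed compound spot.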 As to conditions: BSA-A647 binding, fluorescence 635 nm, higher = more signal.
A short description of test [2]: probe aXIP binding to arrayed compounds – biochemical, NeuroSMM set, 635/667 nm fluorescence, primary screen (AID 1119).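 Also: probe is the protein aXip251-270 applied at 1 µg/mL to compound-printed slides; binding of probe to printed compounds measured as 667 nm fluorescence plus signal to noise.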 As to conditions: small-molecule microarray, higher = more signal, called active from +8 up or from −8 down.
Test [3] can be described thus: probe aNOTCH3 binding on compound microarray – biochemical, small-molecule microarray, 635/667 nm fluorescence, primary screen (AID 1120).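 Also: probe is a biotin-tagged antibody raised against NOTCH3 rather than NOTCH3 protein; score merges spot fluorescence near 667 nm with spot signal to noise.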 As to conditions: higher = more signal.
Test [4] can be described thus: probe aNOTCH2 binding on compound microarray – biochemical, small-molecule microarray, 635/667 nm fluorescence, primary screen (AID 1121).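 Also: score merges feature fluorescence read at 667 nm with its signal to noise.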 As to conditions: higher = more signal.
For test [5], the target named is Carbonic anhydrase 2 (Homo sapiens) (UniProt P00918). Kind of test: compounds binding carbonic anhydrase 2 – biochemical, small-molecule microarray, Alexa647-labelled CAII, profiling panel (AID 1122). To be noted: CAII-A647 binding fluorescence, higher = more signal.
Test [6] in a line: COS7 lysate on small-molecule microarray, probe aHis, 635 nm (AID 1123).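 Also: z-score combines 667nm fluorescence intensity with signal-to-noise per printed compound spot.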 As to conditions: COS7 cell lysate, fluorescence, higher = more signal.
Test [7] in a line: probe aLAP1 signal on lysate-treated microarray – cell lysate, small-molecule microarray, COS7 lysate, primary screen (AID 1124).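 Also: lysate comes from COS7 cells expressing LAP1 and is applied at 0.3 µg/mL; score merges spot fluorescence near 667 nm with signal-to-noise over triplicate slides.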 As to conditions: probe aLAP1, fluorescence, higher = more signal.
Test [8] has as its system Sam68 (KHDRBS1). In words: compounds binding KHDRBS1 protein – biochemical, small-molecule microarray, 635 nm fluorescence, primary screen (AID 1125).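 Also: score merges 667 nm channel intensity with signal to noise over triplicate slides.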 To be noted: higher = more signal.
Test [9] has as its system Chordin-like protein 2 (CHRDL2). Kind of test: compounds binding chordin-like 2 – biochemical, small-molecule microarray, 635 nm fluorescence, primary screen (AID 1126).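 Also: printed compound slides probed with Chrdl2 protein at 4 µg/mL for 1 h at 4 C; score merges 667 nm emission intensity with signal to noise over three replicate slides.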 As to conditions: fluorescence 635 nm, higher = more signal.
Test [10] addresses Concanavalin-A (Canavalia ensiformis) (UniProt P02866). Kind of test: compounds binding concanavalin A lectin – biochemical, small-molecule microarray, Alexa647 label, 635 nm, artefact control for SMM control protein annotation, primary screen (AID 1127).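 Also: z combines 667 nm emission intensity with signal-to-noise across three replicate slides.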 To be noted: ConA-A647 binding fluorescence, higher = more signal.
Test [11] can be described thus: compounds binding Alexa647 anti-His antibody – biochemical, small-molecule microarray, 635 nm fluorescence, artefact control for SMM control protein annotation, primary screen (AID 1128).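 Also: score merges feature fluorescence with signal-to-noise for each printed compound spot.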 To be noted: higher = more signal.
The subject of test [12] is Human papillomavirus type 1a E7 protein (residues 1-88). Kind of test: HPV1a E7 small-molecule binders, primary screen, biochemical, small-molecule microarray, residues 1-88, 635 nm (AID 1129). As to conditions: small-molecule microarray binding, fluorescence 635 nm; higher = more signal.
The target in test [13] is Focal adhesion kinase 1 (Homo sapiens) (UniProt Q05397). In words: PTK2 protein binding on printed compound slides – biochemical, small-molecule microarray, 635/667 nm fluorescence, BSA, DTT, primary screen (AID 1130).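 Also: composite of spot emission at 667 nm and signal to noise over triplicate slides.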 As to conditions: 635 nm fluorescence, higher = more signal.
Test [14] relates to Fibrinogen (Alexa647-labelled). In words: Alexa647-fibrinogen binding to printed small molecules – biochemical, small-molecule microarray, 635/667 nm fluorescence, artefact control for SMM control-protein annotation, profiling panel (AID 1131).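 Also: z-score merges 667 nm fluorescence with per-spot signal-to-noise over triplicate slides.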 To be noted: fibrinogen-A647 binding fluorescence, higher = more signal.
Test [15] concerns the target Follistatin (Homo sapiens) (UniProt P19883). Kind of test: FST protein binding to printed compounds – biochemical, small-molecule microarray, 635/667 nm fluorescence, primary screen (AID 1132). As to conditions: 635 nm fluorescence, higher = more signal.
Test [16] deals with Fibroblast growth factor 2 (Homo sapiens) (UniProt P09038). Kind of test: basic fibroblast growth factor binding to printed compounds – biochemical, small-molecule microarray, 635/667 nm fluorescence, primary screen (AID 1133). To be noted: FGF2, fluorescence 635/667, higher = more signal.
Test [17] is described as follows: JC-1 mitochondrial potential readout, lung cancer cells – cell-based, A549, JC-1 fluorescence, basal, 24 h, 100 nL, profiling panel (AID 1138).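 Also: A549 lung adenocarcinoma cells under basal conditions with no added stimulus; test concentration not given here.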 As to conditions: higher = more signal.
The test system of test [18] is Lefty1. Kind of test: Lefty1 protein binding to printed compounds – biochemical, small-molecule microarray, 635/667 nm fluorescence, primary screen (AID 1139). To be noted: fluorescence 635/667, higher = more signal.
Test [19] has as its system wheat germ agglutinin (Triticum aestivum), Alexa647-labelled. In words: Alexa647-WGA lectin binding to printed small molecules – biochemical, small-molecule microarray, 635/667 nm fluorescence, artefact control for SMM control-protein annotation, profiling panel (AID 1140).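 Also: score merges 667 nm feature emission with signal to noise over triplicate slides.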 To be noted: WGA-A647 binding, 635 nm fluorescence, higher = more signal.
Test [20] concerns the target Luciferin 4-monooxygenase (Photinus pyralis) (UniProt P08659). In words: inhibition of purified Photinus pyralis luciferase – biochemical, luminescence, purified enzyme, 2006 set, primary screen (AID 1141).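 Also: cell-free assay with purified firefly luciferase at 100 ng per well in PBS; test concentration not given here.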 As to conditions: purified firefly luciferase, SteadyGlo luminescence, 30 min; higher = more signal, called active from +8 up or from −8 down.

Chain of Luciferin 4-monooxygenase (Photinus pyralis) (P08659 whole entry, looked up): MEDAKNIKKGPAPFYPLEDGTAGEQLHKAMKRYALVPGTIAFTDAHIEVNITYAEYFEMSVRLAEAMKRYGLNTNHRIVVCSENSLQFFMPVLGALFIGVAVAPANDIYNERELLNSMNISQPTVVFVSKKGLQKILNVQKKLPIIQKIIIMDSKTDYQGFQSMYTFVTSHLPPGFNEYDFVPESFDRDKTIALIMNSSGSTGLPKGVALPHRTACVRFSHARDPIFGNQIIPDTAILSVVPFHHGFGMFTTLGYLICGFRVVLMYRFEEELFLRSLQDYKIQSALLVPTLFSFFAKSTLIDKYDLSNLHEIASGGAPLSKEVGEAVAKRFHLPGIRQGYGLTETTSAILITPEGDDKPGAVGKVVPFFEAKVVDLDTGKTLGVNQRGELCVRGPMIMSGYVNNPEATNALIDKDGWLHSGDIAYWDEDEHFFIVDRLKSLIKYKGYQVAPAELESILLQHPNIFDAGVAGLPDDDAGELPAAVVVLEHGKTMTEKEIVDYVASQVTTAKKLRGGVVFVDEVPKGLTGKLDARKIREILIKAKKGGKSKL
Chain of Focal adhesion kinase 1 (Homo sapiens) (Q05397 whole entry, looked up): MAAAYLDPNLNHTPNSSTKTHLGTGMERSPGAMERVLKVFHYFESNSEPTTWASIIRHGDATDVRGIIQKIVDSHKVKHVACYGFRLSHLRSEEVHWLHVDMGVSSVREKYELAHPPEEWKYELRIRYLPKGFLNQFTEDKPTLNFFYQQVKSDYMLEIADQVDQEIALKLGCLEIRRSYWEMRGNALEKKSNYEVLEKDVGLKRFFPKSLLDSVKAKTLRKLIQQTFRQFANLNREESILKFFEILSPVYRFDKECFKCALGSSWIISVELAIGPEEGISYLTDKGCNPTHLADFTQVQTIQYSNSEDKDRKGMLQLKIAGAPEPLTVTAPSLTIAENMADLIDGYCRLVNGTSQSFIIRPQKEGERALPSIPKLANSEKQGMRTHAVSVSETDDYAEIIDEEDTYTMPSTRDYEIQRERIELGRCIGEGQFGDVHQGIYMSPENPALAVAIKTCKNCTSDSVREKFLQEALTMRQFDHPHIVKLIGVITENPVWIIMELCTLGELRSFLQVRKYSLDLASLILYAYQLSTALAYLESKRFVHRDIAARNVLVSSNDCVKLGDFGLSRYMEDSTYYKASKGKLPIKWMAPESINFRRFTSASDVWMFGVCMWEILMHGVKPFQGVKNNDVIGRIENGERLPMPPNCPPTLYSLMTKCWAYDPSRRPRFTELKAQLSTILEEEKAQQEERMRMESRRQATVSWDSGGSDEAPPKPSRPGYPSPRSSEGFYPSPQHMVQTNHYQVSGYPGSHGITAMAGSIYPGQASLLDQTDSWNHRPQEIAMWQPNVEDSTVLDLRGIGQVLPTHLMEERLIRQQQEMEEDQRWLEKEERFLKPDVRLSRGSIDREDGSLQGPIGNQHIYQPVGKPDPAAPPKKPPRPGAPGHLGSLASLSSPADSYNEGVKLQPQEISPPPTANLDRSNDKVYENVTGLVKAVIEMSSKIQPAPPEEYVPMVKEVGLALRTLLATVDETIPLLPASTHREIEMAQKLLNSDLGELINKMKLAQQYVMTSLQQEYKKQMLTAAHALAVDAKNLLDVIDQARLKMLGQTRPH
Chain of Follistatin (Homo sapiens) (P19883 whole entry, looked up): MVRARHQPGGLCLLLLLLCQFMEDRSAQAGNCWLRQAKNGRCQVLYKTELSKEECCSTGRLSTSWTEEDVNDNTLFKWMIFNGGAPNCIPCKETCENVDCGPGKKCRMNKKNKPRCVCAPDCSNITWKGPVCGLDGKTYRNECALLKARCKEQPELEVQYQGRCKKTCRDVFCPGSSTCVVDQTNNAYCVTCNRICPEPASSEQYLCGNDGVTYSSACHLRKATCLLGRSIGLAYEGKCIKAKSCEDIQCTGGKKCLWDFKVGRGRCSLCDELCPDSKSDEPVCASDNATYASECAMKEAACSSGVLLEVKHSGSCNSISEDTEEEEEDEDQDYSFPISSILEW
Chain of Fibroblast growth factor 2 (Homo sapiens) (P09038 whole entry, looked up): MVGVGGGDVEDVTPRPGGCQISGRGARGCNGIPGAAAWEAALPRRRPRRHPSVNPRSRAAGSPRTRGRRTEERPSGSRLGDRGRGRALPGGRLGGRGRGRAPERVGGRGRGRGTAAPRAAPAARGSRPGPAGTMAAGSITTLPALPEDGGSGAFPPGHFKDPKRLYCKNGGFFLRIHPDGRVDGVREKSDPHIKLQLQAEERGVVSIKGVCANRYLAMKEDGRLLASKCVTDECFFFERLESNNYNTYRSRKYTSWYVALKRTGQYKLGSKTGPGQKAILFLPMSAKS
Chain of Concanavalin-A (Canavalia ensiformis) (P02866 whole entry, looked up): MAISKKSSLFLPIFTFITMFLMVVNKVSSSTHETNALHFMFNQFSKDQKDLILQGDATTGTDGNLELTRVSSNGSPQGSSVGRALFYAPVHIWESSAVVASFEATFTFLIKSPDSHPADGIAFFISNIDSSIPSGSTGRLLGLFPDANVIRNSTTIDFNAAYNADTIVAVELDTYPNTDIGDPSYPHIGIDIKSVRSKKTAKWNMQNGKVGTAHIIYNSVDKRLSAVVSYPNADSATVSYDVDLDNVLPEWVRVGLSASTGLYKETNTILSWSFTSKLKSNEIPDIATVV
Chain of Albumin (Bos taurus) (P02769 whole entry, looked up): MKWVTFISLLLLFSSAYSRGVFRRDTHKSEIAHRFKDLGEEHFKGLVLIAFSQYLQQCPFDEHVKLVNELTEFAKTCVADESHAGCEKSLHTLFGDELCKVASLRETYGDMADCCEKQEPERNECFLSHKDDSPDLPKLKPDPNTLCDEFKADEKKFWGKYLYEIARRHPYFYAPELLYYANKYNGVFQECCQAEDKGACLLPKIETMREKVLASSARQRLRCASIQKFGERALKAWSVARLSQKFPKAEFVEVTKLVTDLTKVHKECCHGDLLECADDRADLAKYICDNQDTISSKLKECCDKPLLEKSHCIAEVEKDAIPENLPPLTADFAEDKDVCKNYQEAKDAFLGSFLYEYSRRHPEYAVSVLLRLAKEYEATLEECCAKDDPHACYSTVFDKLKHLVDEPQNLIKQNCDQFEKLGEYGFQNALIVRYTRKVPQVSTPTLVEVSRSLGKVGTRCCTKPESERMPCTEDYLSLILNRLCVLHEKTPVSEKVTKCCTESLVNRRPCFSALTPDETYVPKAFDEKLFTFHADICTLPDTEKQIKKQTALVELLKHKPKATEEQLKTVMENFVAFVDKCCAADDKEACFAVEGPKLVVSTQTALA

Regarding `CC1CC/C=C\[C@H]2OC34C=CCN(c5ccc(Cl)cc5)C(=O)[C@H]3N(CCCCCCO)C(=O)[C@]4(C)C2C(=O)O1` (stereo not given in full), the composite z-score in [1] was -0.685; in [3] it was -0.314; in test [4], 0.309; in test [5], 0.3; in test [6], 0.383; in [7] it was -0.17. In addition, the composite z-score in [8] is -0.552; in test [9], -0.742; in test [10] it was -0.241; in test [11], 0.867; in test [12] it was -0.629; in [13], -0.487. Also, the composite z-score in [14] was -0.87; in [15], -0.518; in [16] it was -0.662; in test [18], -0.629; in test [19], -0.988. In [2], the composite Z-score is 0.0185 (inactive). Besides, the z-score in test [17] was 1; in [20], -1.55 (inactive).
Regarding `O=C1O[C@@H](c2ccccc2)[C@@H](c2ccccc2)N2[C@@H](c3ccc(OCCO)cc3)[C@]3(C(=O)Nc4ccc(C#CC5(O)CCCCCC5)cc43)[C@@H](C(=O)O)[C@H]12`, the composite z-score is 0.572 in test [1]; 0.0745 in test [3]; -0.0725 in test [4]; 0.685 in [5]; 0.969 in [6]; 0.58 in test [7]. The composite z-score in test [8] was 1.34; in [9], -0.458; in test [10], 0.994; in [11], 2.8; in [12] it was 1.18; in [13] it was 1.24. For the same molecule, the composite z-score came out at 0.832 in test [14]; 0.776 in test [15]; 0.155 in test [16]; 0.68 in test [18]; 0.601 in test [19]. The composite Z-score in test [2] was -0.014 (inactive). For the same molecule, the z-score in test [17] is 0.741; in [20], -2.86 (inactive).
On to `CCOC(=O)C[C@H]1[C@H](OC(=O)c2ccccc2-c2ccccc2)[C@@H](NC(=O)C2CCCCC2)c2cc(OCCCO)ccc2N1C(=O)c1ccc2ccccc2n1`, for which the composite z-score in test [1] is 0.632; in test [3], 0.0553; in test [4], -0.037; in test [5] it was 0.258; in [6], 0.249; in [7], 0.358. Also, the composite z-score in test [8] was 1.07; in [9], 0.162; in test [10], -0.0181; in [11], 0.316; in test [12], 0.667; in test [13], 0.853. Moreover, the composite z-score was determined as 0.593 in test [14]; 1.15 in test [15]; 0.889 in test [16]; 1.09 in test [18]; 0.27 in [19]. Further, the composite Z-score in test [2] was 0.0805 (inactive). The z-score is 0.309 in test [17] and 0.595 (inactive) in test [20].
For the molecule `CC(C)(C)N1CC=CC23O[C@@H]4C=CCCOC(=O)C4[C@H]2C(=O)N(CCCCCCO)[C@@H]3C1=O` (stereo not given in full), the composite z-score in [1] was -0.188; in test [3] it was -0.0716; in test [4], -0.124; in [5] it was 0.834; in [6], -0.0431; in test [7], 0.0582. In addition, the composite z-score was 0.28 in test [8]; -1.29 in test [9]; -0.202 in test [10]; 0.129 in [11]; 0.11 in test [12]; -0.385 in test [13]. Besides, the composite z-score was -0.959 in test [14]; -0.327 in test [15]; -1.16 in test [16]; -0.0747 in test [18]; -1.2 in test [19]. Moreover, the composite Z-score in [2] was -0.192 (inactive). For the same molecule, the z-score is 0.223 in [17] and -0.876 (inactive) in test [20].
For the molecule `C=CCOC(=O)[C@@H]1[C@H]2C(=O)O[C@H](c3ccccc3)[C@H](c3ccccc3)N2[C@H](c2ccc(OCCOC(=O)[C@H]3C[C@H]4C(=O)N5CCC[C@H]5C(=O)N4[C@H]3c3cccc(OCCO)c3)cc2)[C@@]12C(=O)Nc1ccc(I)cc12`, the composite z-score is -0.638 in test [1]; -0.0328 in test [3]; -0.0228 in [4]; 0.219 in test [5]; 0.942 in test [6]; 0.448 in [7]. The composite z-score turned out to be 1.3 in [8]; 1.02 in test [9]; 1.17 in test [10]; 1.04 in [11]; 0.994 in [12]; 0.746 in [13]. The composite z-score stood at 0.241 in [14]; 1.4 in test [15]; 1.38 in [16]; 1.44 in test [18]; 0.555 in [19]. For the same molecule, the composite Z-score in test [2] was 1.17 (inactive). Moreover, the z-score in [17] was -1.32; in test [20], 0.0266 (inactive).
In the case of `COCCOC(=O)N1C(=O)[C@@]2(c3cc(C#CCNC(N)=O)ccc31)[C@H](C(=O)Nc1nc3ccccc3s1)[C@H]1C(=O)O[C@H](c3ccccc3)[C@H](c3ccccc3)N1[C@@H]2c1ccccc1OCCO`, the composite z-score in test [1] was 0.074; in test [3], 0.0306; in [4], -0.0432; in test [5], 0.47; in test [6], 1.17; in test [7] it was 0.151. Moreover, the composite z-score in [8] is 0.975; in test [9] it was 1.23; in test [10], 1.04; in test [11] it was -0.218; in test [12], 0.423; in test [13] it was 0.553. Moreover, the composite z-score in test [14] turned out to be 0.749; in test [15] it was 1.48; in [16], 1.61; in [18], 1.39; in [19], 0.489. Also, the composite Z-score in test [2] was -0.523 (inactive). Further, the results for the z-score in test [17] and in [20] were -1.79 and -2.69 (inactive), respectively.
For the molecule `COc1ccc(NN2C(C(O)c3ccc(I)cc3)C=CC3C(=O)N(C4CCCCC4)C(=O)C32)cc1` (stereo not given), the composite z-score in [1] is 0.843; in [3], 0.394; in test [4] it was -0.075; in [5], 0.444; in [6] it was 1.53; in test [7], 0.444. The composite z-score is 1.32 in [8]; -0.195 in [9]; 1.1 in test [10]; 0.698 in [11]; 1.23 in test [12]; -0.0558 in [13]. Besides, the composite z-score was 0.951 in [14]; 1.3 in test [15]; 0.366 in test [16]; 0.946 in test [18]; 1.22 in [19]. Also, in test [2], the composite Z-score was 0.84 (inactive). Moreover, the z-score was 0.119 in test [17] and 1.29 (inactive) in test [20].
With `CC(C)(C)OC(=O)CC[C@]1(C(=O)NCC(O)CO)N=C(c2ccc(OCCCO)cc2)O[C@H]1c1ccccc1N=[N+]=[N-]` (stereo not given in full), the composite z-score in test [1] was 1.02; in test [3] it was 0.163; in test [4], 0.149; in test [5] it was 0.719; in test [6], 3.53; in test [7] it was 1.03. Also, the composite z-score in test [8] stood at 0.723; in test [9], 0.0058; in [10], 0.715; in test [11], 2.42; in test [12], 1.01; in [13] it was 0.696. In addition, the composite z-score is 0.953 in test [14]; 1.38 in [15]; 0.581 in [16]; -0.41 in test [18]; 1.3 in test [19]. Further, in [2], the composite Z-score is 1.33 (inactive). The z-score in test [17] is 0.739; in [20], -8.87 (active).
